Assay outcomes: PubChem, several laboratories
The list is not random: actives were taken first. Their share in the collection is about 1.3%.
Bcl-xL primary – blocks human Bcl-xL binding to Bim BH3 peptide | GST-Bcl-xL / FITC-Bim BH3 peptide fluorescence polarization | Q07817 | AID 2129 | inhibition, % at 10.9 µM | hit rate 0.7% among 320,000;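 active = inhibition above the mean of all tested compounds plus 3 SD, cutoff set per campaign, cut at about 30% in these data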;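 also: 0% = DMSO wells and 100% = unlabeled Bim-BH3 peptide competitor; inhibitors lower millipolarization by displacing the labeled peptide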
Target sequence (Q07817 whole entry, looked up): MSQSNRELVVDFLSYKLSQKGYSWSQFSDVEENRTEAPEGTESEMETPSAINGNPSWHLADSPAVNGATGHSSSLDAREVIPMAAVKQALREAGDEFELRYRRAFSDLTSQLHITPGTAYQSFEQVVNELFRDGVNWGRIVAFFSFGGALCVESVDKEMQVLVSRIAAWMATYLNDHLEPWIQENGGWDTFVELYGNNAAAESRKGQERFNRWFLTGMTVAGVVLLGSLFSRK
GLD-1 TGE inh – GLD-1-TGE RNA interaction inhibition (C. elegans); purified GLD-1 + fluorescein TGE RNA, fluorescence polarization; inhibition, % at 5.96 µM; hit rate 0.44% among 320,000; AID 2280;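 active = percent inhibition above a per-plate cutoff, the plate mean of test compounds plus 3 SD, cut at about 30% in these data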;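 also: 0% = DMSO wells with GLD-1 and probe and 100% = wells lacking GLD-1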
C-LANA FP – blocks KSHV LANA C-terminal domain binding to DNA | MBP-C-LANA/FAM-LBS DNA binding, fluorescence polarization | inhibition, % at 9 µM | hit rate 0.078% among 340,000 | AID 504423;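 active = highest replicate inhibition at or above 60% at 9 µM, even if other replicates fall short; inactive = all replicates below 60% inhibition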;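 also: 0% = neutral control wells and 100% = 4 µM acridine orange control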
MCL1-BIM inh – inhibitors of human MCL1 binding to BIM-BH3 peptide; inhibition, % at 10.9 µM; hit rate 0.68% among 320,000; Q07820; GST-MCL1 / FITC-Bim-BH3 fluorescence polarization;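 active = inhibition above the mean inhibition of all tested compounds plus 3 SD, set per campaign, cut at about 40% in these data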;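 also: 0% = DMSO wells and 100% = unlabeled Bim-BH3 peptide control; higher means more loss of mP so more displacement of Bim peptide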
Target sequence (Q07820 whole entry, looked up): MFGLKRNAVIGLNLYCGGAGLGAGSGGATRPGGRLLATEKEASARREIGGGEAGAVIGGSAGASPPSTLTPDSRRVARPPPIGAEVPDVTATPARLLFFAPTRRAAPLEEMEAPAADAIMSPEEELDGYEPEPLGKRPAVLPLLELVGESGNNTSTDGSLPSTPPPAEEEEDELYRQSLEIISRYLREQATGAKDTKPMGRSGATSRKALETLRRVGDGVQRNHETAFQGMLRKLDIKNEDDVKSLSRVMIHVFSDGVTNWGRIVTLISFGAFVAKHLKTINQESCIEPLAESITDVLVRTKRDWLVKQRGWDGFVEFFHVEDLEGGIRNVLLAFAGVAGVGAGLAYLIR
eLon inh – inhibitors of E. coli Lon protease | P0A9M0 | purified E. coli Lon protease, fluorescence polarization | inhibition, % at 7.94 µM | hit rate 0.42% among 360,000 | AID 602123; in the data active = inhibition above about 13%, passing the limit was not always enough;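 also: 0% = enzyme with probe and DMSO and 100% = no enzyme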
Keap1-Nrf2 PPI – Keap1-Nrf2 (human) interaction inhibition; Keap1 Kelch-Nrf2 peptide fluorescence polarization, 1536-well; hit rate 0.15% among 340,000; Q14145; inhibition, % at 9.4 µM; in the data active = inhibition above about 12%;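 also: human Keap1 Kelch domain with fluorescein labeled Nrf2 9mer peptide probe; 0% = neutral control wells and 100% = peptide positive control; higher means more block of Keap1 binding to Nrf2 peptide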
* = called active by the depositor; . = not tested or not shown.

SMILES	Bcl-xL primary	GLD-1 TGE inh	C-LANA FP	MCL1-BIM inh	eLon inh	Keap1-Nrf2 PPI
O=C(C[n+]1cc(Br)cc2ccccc21)c1ccccc1	49*	-31	2	45*	-116	-17
C[n+]1c(/C=C/c2ccc(O)cc2)ccc2ccccc21	-20	-180	-3	-35	-38	-9
CC(C)N1CCc2c(sc(N)c2C#N)C1	47*	-75	4	43*	-64	-14
CC(OC(=O)c1c2c(nc3ccccc13)/C(=C\c1ccc3c(c1)OCO3)CCC2)C(=O)Nc1ccc(S(N)(=O)=O)cc1 (stereo unspecified)	.	.	10	.	77*	-3
CCC12CCCN3CCc4c(n(c5ccccc45)C(O)(C(=O)OC)C1)C32 (stereo unspecified)	31*	19	15	27	-9	-4
C=CCc1cccc(/C=N/c2ncn[nH]2)c1O	4	-2	0	14	8	-6
O=C(COC(=O)/C=C/c1ccc2ccccc2n1)NNC(=O)c1ccc([N+](=O)[O-])cc1	.	.	1	.	-12	2
O=C(c1ccccc1)[C@@H]1[C@@H](C(=O)c2ccc(F)cc2)[C@@]2(C(=O)Nc3ccccc32)[C@H]2c3ccccc3C=CN12	33*	25	2	28	-9	-4
COc1ccc(-c2nc(N)nc(C)c2Oc2ccccc2Br)c(O)c1	42*	17	2	39	3	-1
CN(C)C=Nc1nc2ccccc2nc1N1CCCC1	43*	17	4	41*	15	0
N#Cc1c(-c2ccco2)cc(-c2ccccc2)[nH]c1=O	34*	21	2	33	-8	-2
O=C(NCc1cc(C(F)(F)F)ccc1Cl)c1cccc2c1C(=O)c1ccc(N3CCC(N4CCCCC4)CC3)cc1S2(=O)=O	.	.	.	.	-73	.
CCN(CC)CCCNc1cc(C(F)(F)F)c(C#N)c2nc3ccccc3n12	38*	20	7	42*	-19	-5
O=C(C[C@H]1C/C=C\CC[C@H](Cc2ccc(F)cc2)C(=O)OC[C@H]2CCCN2C1=O)N[C@H](CO)Cc1ccccc1	.	-1	-2	.	-4	-1
c1ccc2c(c1)nc(NCC1CCCO1)c1nnnn12 (stereo unspecified)	40*	11	4	27	-37	-4
Cn1cccc1CC(=O)N/N=C/c1cccc2ccccc12	46*	36*	0	37	3	-1
COc1c(CC=C(C)C)cc(C2CC(=O)c3c(O)cc(O)cc3O2)c(CC=C(C)C)c1O (stereo unspecified)	4	8	.	2	.	.
CC(O)Cc1cn(CC(=O)N2CCN(C(=O)OC(C)(C)C)CC2)nn1 (stereo unspecified)	11	0	-1	8	-1	-3
Cc1cc(C(=O)N/N=C2\CC(=O)CC(C)(C)C2)c2ccccc2n1	18	63*	4	22	1	5
CN1CCC[C@H]1CCNc1ccc2c(=O)c3ccccc3n(C)c2c1	.	.	-5	.	-4	1
COc1ccc(C(=O)NC(=S)Nc2cccnc2)cc1Cl	12	52*	0	15	15	3
CCc1ccc(N2CC(C(=O)OCC(=O)N(CC)c3c(N)n(Cc4ccccc4)c(=O)[nH]c3=O)CC2=O)cc1 (stereo unspecified)	.	.	.	.	-4	188*
COc1ccccc1Cc1c(-c2ccco2)nc2c3ccccc3ccn12	.	.	.	.	-1	.
CC(C)(C)c1ccc(C2=CC(c3ccccc3)n3ncnc3N2)cc1 (stereo unspecified)	16	21	-1	21	0	-3
O=C(/C=C/c1cccc(Cl)c1)OCc1cn2cc(Cl)ccc2n1	8	5	0	11	-3	2
SMILES	Bcl-xL primary	GLD-1 TGE inh	C-LANA FP	MCL1-BIM inh	eLon inh	Keap1-Nrf2 PPI
O=C1c2cccc3cccc(c23)C(=O)N1c1nccs1	-2	8	0	-2	-5	-1
C=CCn1c(=NC(=O)c2ccc(S(=O)(=O)N3CCCc4ccccc43)cc2)sc2cc(S(N)(=O)=O)ccc21	-7	4	2	-10	-6	2
COCCN(CCOC)Cc1c(O)ccc2c1O/C(=C\c1ccc(C)o1)C2=O	34*	-4	14	24	-67	-17
COc1cc(NC(=O)Cn2ncc3c2-c2ccccc2OC3)cc(OC)c1OC	172*	7	0	33	-6	2
CC(/C=C/c1cccc([N+](=O)[O-])c1)=N\NC(=O)c1ccncc1	-2	0	2	-1	-38	-2
O=C(COC(=O)/C=C/c1cccc(Cl)c1)Nc1c(F)cccc1F	.	3	-2	.	-7	-8
COc1ccc(C2C(C#N)=C(N)OC3=C2C(=O)CC(C)(C)C3)cc1 (stereo unspecified)	51*	6	-1	-3	-4	-4
OCCCNc1ncnc2oc(-c3ccccc3)c(-c3ccccc3)c12	.	.	0	.	4	0
CCC/C(C#Cc1ccc(N(C)C)cc1)=C1/c2ccccc2C(=O)N1c1ccccc1	.	119*	5	.	-163	-5
COc1ccc(C(=O)n2cnnc2N)cc1	0	-2	1	-7	-3	6
Cc1ccccc1C(=O)Nc1ccnn1C1CCN(C(C)Cc2ccccc2F)CC1 (stereo unspecified)	39*	4	5	42*	3	-1
CC1=CN2C(=N)/C(=C/c3ccc([N+](=O)[O-])o3)C(=O)N=C2S1	35*	12	-3	31	-187	-23
CC1(C)OC2CC3C4CC(F)C5=CC(=O)C=CC5(C)C4(F)C(O)CC3(C)C2(C(=O)CO)O1 (stereo unspecified)	57*	12	-1	53*	3	-1
O=C(Nc1cccc(C(=O)N2CCCCC2)c1)C1CCC1	.	.	2	.	0	-4
CCC(=O)NC(c1ccc(OC)cc1)c1cc(Cl)c2cccnc2c1O (stereo unspecified)	20	1	0	18	-4	-1
O=C(NCc1ccco1)c1ccc(-c2ccc(F)c(F)c2)c2ccoc12	.	.	.	.	1	.
O=C(Nc1cccc(Cl)c1)NC1CCS(=O)(=O)C1 (stereo unspecified)	-2	-7	-1	0	0	5
